“And” between values parts separate entries of the source, which are not always exact repeats. Identical values can stand only once. Records with an inconclusive call do not appear. A call without a number means that no potency is given here. Values without a mark were called inactive. The source made the active and inactive calls. Calls come from the whole dose curve; as a rule, active = well fitted cell-killing curve with a large enough effect in the repeat runs; inconclusive = weak or mixed curves, or effect the other way; inactive = flat fitted curve, though single readings scatter.
Potency is the fitted concentration of half-maximal effect.

A short description of the assay: qHTS assay to identify small molecule agonists of the constitutive androstane receptor (CAR) signaling pathway - cell viability counter screen (AID 1224836). Note: nearly all actives have a fitted effect of over 45% in size. The following applies: HepG2-CYP2B6-hCAR viability, CellTiter-Fluor, 23 h, PK11195 added to every well; series mostly up to 92.4 µM; viability change, negative = cytotoxic: at the top concentration. The source says: U.S. Tox21 Program National Center for Advancing Translational Sciences [NCATS] NIH Chemical Genomics Center [NCGC] U.S. Environmental Protection Agency [EPA] National Institutes of Environmental Health Sciences [NIEHS] National Toxicology Program [NTP] U.S. Food and Drug Administration [FDA] Tox21 Assay Overview: The constitutive androstane receptor (CAR) is a nuclear receptor which regulates multiple drug metabolizing enzymes (DMEs) and transporters. Activating CAR will generally increase the transcription and subsequent translation of CYP2B6 and CYP3A4. These two DMEs represent about 50% of the drug metabolizing potential in the body. […] Recently, there have also been studies performed indicating CARs role in energy metabolism and cancer therapy. Therefore, inducing CARs activity could have a potential effect on diabetes and cancer. Identifying environmental toxins and compounds which modulate CAR, through the use of the Tox21 10K compound collection, will be an important step in determining the toxicity and potential therapeutic effects these factors will have on the human body. To differentiate true CAR agonists from cytotoxic substances, the assay is multiplexed with a cell viability assay.
Tox21 Assay Protocol Summary: A double-stable (hCAR and CYP2B6-2.2kb) transfected cell line, derived from human hepatoma (HepG2) cells, was utilized for the duration of the quantitative high-throughput screens. The HepG2-CYP2B6-hCAR cells were dispensed at 2500 cells/4 uL/well in 1536-well white solid bottom plates using a Multidrop Combi. After the assay plates were incubated at 37 C/5% CO2 for 4 hrs, 23 nL of compounds at 15 concentrations (from 5-48 columns) or positive control (from 1 to 4 columns) were transferred to the assay plates using a Pintool station. One uL of PK11195 (final concentration = 0.75 uM) was added, using a Flying Reagent Dispenser, inside each well. After a 23 hr incubation period at 37 C/5% CO2, 1 uL of CellTiter-Fluor reagent was added into each well of the assay plates using a Flying Reagent Dispenser. The fluorescence intensity in the plates was then measured using a ViewLux plate reader.
Turning to `C=CC(C)(CCC=C(C)C)OC(C)=O` (stereo not given), the Potency entry was “inactive”.
Consider `CC(C)(C)NC(=O)[C@H]1CC[C@H]2[C@@H]3CC[C@H]4NC(=O)C=C[C@]4(C)[C@H]3CC[C@]12C`, for which the Potency result was “inactive”.
Take `CC(C)OC=O`: the Potency entry was “inactive”.
Consider `O=C(O)c1ccccc1Nc1cccc(C(F)(F)F)c1`, for which the Potency entry was “inactive”.
In the case of `CC1=CCC(C(C)(C)O)CC1` (stereo not given), the Potency entry was “inactive”.
For the molecule `COC(C)COC(C)COC(C)CO` (stereo not given), the Potency entry was “inactive”.
On to `O=CCCCC=O`, for which the Potency entry is “inactive”.
The same measure, in the same setting: the entry for `CC(=O)C1(C)CC2=C(CCCC2(C)C)CC1C` (stereo not given) is “inactive”.
The same measure, in the same setting: the entry for `CC(=O)CC/C=C(\C)CCC=C(C)C` is “inactive”; for `CCC(C)(O)CCCC(C)C` (stereo not given) it is “inactive”.
`COc1c(Cl)c(Cl)c(Cl)c(Cl)c1Cl`: the Potency entry was “inactive”.
Regarding `COc1ccc(OC)c(C(O)CNC(=O)CN)c1` (stereo not given), the Potency result is “inactive”.
Still for that read-out and setting: as for `CC(=O)c1ccccn1`, the entry is “inactive”.
In the case of `O=C(COc1ccc(Cl)cc1)N1CCN(Cc2ccc3c(c2)OCO3)CC1`, the “viability change, negative = cytotoxic” value was 0.891% [at 42.5 µM].
With `c1ccc2c(c1)Oc1ccccc1S2`, the Potency entry was “inactive”.
For the molecule `c1ccncc1`, the Potency entry was “inactive”.
On the same count and under the same terms, the figure for `COc1cccc2c1C(=O)c1c(O)c3c(c(O)c1C2=O)C[C@@](O)(C(=O)CO)C[C@@H]3O[C@H]1C[C@H](N)[C@H](O)[C@H](C)O1` is 6.85 µM (active) and 6.68 µM (active).
With `Cc1cccc(N(C)C(=S)Oc2ccc3ccccc3c2)c1`, the Potency entry was “inactive”.
The same measure, in the same setting: as for `CN(C)C(=N)N=C(N)N`, the entry is “inactive”; as for `Nc1ccc(Nc2ccccc2)cc1`, “inactive”.
`CCCCNS(=O)(=O)c1ccccc1`: the Potency result was “inactive”.
With `CCCCCCCCCCCO`, the Potency entry is “inactive”.
Consider `CCCc1c(OCCCCc2nn[nH]n2)ccc(C(C)=O)c1O`, for which the Potency entry was “inactive”.
For the molecule `NC=O`, the Potency result is “inactive”.
Still for that read-out and setting: the entry for `OCCO` is “inactive”.
Take `O=C(c1ccccc1)c1ccc(O)cc1O`: the “viability change, negative = cytotoxic” value is -2.51%.
Consider `O=Cc1ccccc1O`, for which the Potency result was “inactive”.
As to `Cc1[nH]c(=O)c(C#N)cc1-c1ccncc1`, the Potency result is “inactive”.
Turning to `CCCCOCCOCCO`, the Potency result was “inactive”.
Regarding `c1ccc2sc(SSN3CCOCC3)nc2c1`, the “viability change, negative = cytotoxic” value is -17.6%.
With `O=C(OCc1ccccc1)c1ccccc1O`, the Potency entry was “inactive”.
For the molecule `CN1C(C(=O)Nc2ccccn2)=C(O)c2ccccc2S1(=O)=O`, the Potency result was “inactive”.
In the case of `CC(C)CC(C)(O)C#CC(C)(O)CC(C)C` (stereo not given), the Potency result was “inactive”.
Consider `O=C(Nc1ccc(Cl)cc1)Nc1ccc(Cl)c(Cl)c1`, for which the Potency was 17.2 µM (active).
For `Nc1ccc(Cl)cc1Cl`, the Potency entry was “inactive”.
In the case of `S=C(NC1CCCCC1)NC1CCCCC1`, the “viability change, negative = cytotoxic” value was -9.38%.
As to `COC(=O)CCC(=O)OC`, the Potency result was “inactive”.
For the molecule `COc1ccccc1/C=C/C=O`, the Potency result is “inactive”.
Same read-out and setting: the entry for `O=C(/C=C/C=C/c1ccc2c(c1)OCO2)N1CCCCC1` is “inactive”; for `Cc1ccc(C(=O)c2cc(O)c(O)c([N+](=O)[O-])c2)cc1` it is 43.3 µM (active).

Source of the values: PubChem BioAssay (Tox21).
